# According to PubChem BioAssay (NCATS):
# Records with an inconclusive call do not appear. Where a call stands in place of a potency, no number is given. Activity calls are given as the source filed them. Unless noted, calls follow the shape of the dose curve; as a rule, active = well fitted curve in the direction sought with a large enough effect; inconclusive = small, poorly fitted or top-dose-only effect, or another doubt; inactive = no such curve, though single readings can be large; an effect the other way counts as inactive or inconclusive.
# Tests used:
# [1] = qHTS for Inhibitors of Ubiquitin-specific Protease USP2a Using CHOP2 as the Reporter: Cytotox Assay (AID 652170); also: nearly all actives have a fitted effect of over 70% in size; also: potency is read from the fitted curve at half-maximal effect
# In short: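 HCT116 human colon cancer cells, 600 per well in DMEM with 10% FBS, exposed to compounds for 72 hr at 37 deg C. ATP measured by CellTiter-Glo luminescence, normalized to DMSO cells and no-cell background.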
# [2] = target: Ubiquitin carboxyl-terminal hydrolase 2 (Homo sapiens) (UniProt O75604); experiment: qHTS for Inhibitors of Ubiquitin-specific Protease USP2a Using CHOP2 as the Reporter: K484 Substrate (AID 652173);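 also: cleavage of internally quenched K48 di-ubiquitin substrate measured as rising fluorescence over time; nearly all actives have a fitted effect of over 70% in size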; also: potency is read from the fitted curve at half-maximal effect
# Ubiquitin carboxyl-terminal hydrolase 2 (Homo sapiens), sequence (O75604 whole entry, looked up): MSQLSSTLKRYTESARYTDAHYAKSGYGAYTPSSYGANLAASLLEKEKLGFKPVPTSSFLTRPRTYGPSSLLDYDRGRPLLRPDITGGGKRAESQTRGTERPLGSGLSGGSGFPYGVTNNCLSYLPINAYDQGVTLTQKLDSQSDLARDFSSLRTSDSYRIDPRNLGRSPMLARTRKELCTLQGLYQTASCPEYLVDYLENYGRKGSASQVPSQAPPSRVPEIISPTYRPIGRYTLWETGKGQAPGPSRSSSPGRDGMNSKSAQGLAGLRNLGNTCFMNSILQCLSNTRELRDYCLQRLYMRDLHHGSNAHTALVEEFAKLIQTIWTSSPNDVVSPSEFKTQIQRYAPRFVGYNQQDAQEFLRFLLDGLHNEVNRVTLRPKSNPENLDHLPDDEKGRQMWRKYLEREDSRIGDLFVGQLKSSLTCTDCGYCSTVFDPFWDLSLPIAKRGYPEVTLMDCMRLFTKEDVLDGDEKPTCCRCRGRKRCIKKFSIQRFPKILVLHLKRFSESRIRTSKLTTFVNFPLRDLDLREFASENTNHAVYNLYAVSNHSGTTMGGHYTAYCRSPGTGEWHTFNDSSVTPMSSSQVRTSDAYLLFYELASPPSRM
# In short: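 USP2 (dispensed at 5 nM) was pinned with compounds, then DiUb K48 internally quenched fluorescent substrate (dispensed at 100 nM) was added. The buffer was 20 mM Tris pH 8, 2 mM beta-mercaptoethanol and 0.05% CHAPS. Cleavage was read kinetically as rising fluorescence, Ex 525/Em 598.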
# [3] = target: Calcium and integrin-binding protein 1 (Homo sapiens) (UniProt Q99828); experiment: Primary qHTS for Identification of Calcium Integrin Binding Protein 1 (CIB1) Competitor (AID 1508620);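 also: GST tagged CIB1 binding a fluorescein labelled alphaIIb integrin peptide tracer; top concentration of the series differs between compounds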
# Calcium and integrin-binding protein 1 (Homo sapiens), sequence (Q99828 whole entry, looked up): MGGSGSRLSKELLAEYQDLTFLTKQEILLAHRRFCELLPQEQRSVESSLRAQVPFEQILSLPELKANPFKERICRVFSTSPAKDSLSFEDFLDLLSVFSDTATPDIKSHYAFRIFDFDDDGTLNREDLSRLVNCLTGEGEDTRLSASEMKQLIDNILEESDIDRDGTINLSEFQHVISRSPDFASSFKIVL
# In short: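 Fluorescence polarization competition: CIB1-GST (1 uM final) preincubated with compound 15 min at room temperature, then FITC-labeled alphaIIb peptide (100 nM final) added for another 15 min. Polarization read at Ex 480/Em 540.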
# [4] = qHTS profiling for inhibitors of Plasmodium falciparum (3D7) proliferation (AID 743322);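 also: infected erythrocytes exposed to compound for 72 h before lysis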; settings: P. falciparum 3D7 proliferation; at 28.7 µM (top of the series)
# In short: (§1)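 Erythrocytes infected with P. falciparum (0.3% parasitemia, 2.5% hematocrit) incubated with compounds 72 h at 37 C, 5% CO2. Lysis with saponin/Triton buffer containing SYBR Green I, overnight at room temperature in the dark; DNA fluorescence (485/535 nm) normalised to 0.29 uM artemisinin and DMSO.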
# [5] = qHTS profiling for inhibitors of Plasmodium falciparum (DD2) proliferation (AID 743323; call rule not given here); settings: lower = more inhibition; at 28.7 µM (top of the series)
# In short: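 P. falciparum Dd2-infected erythrocytes (0.3% parasitemia, 2.5% hematocrit) exposed 72 h at 37 C, 5% CO2. Lysis with SYBR Green, overnight at room temperature, fluorescence 485/535 nm; normalized to 0.29 uM artemisinin and DMSO.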
# [6] = qHTS profiling for inhibitors of Plasmodium falciparum (HB3) proliferation (AID 743324); settings: Plasmodium falciparum HB3 blood-stage proliferation; at 28.7 µM (top of the series)
# In short: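 P. falciparum HB3 grown in erythrocytes (0.3% parasitemia, 2.5% hematocrit final) with compound for 72 h at 37 C, 5% CO2. Parasite DNA detected by SYBR Green after saponin/triton lysis overnight; normalized to 0.29 uM artemisinin and DMSO.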
# [7] = qHTS profiling of the MIPE4 collection as inhibitors of Plasmodium falciparum (3D7) proliferation (AID 743344; call rule not given here); settings: P. falciparum 3D7 in erythrocytes, SYBR Green DNA fluorescence, 72 h; at 28.5 µM (top of the series)
# In short: as §1
# [8] = qHTS profiling of the MIPE4 collection as inhibitors of Plasmodium falciparum (DD2) proliferation (AID 743345; call rule not given here); settings: P. falciparum Dd2 in erythrocytes, SYBR Green DNA, 72 h; at 28.5 µM (top of the series)
# In short: as §1
# [9] = qHTS profiling of the MIPE4 collection as inhibitors of Plasmodium falciparum (DD2) proliferation (Rep 2) (AID 743346; call rule not given here); settings: P. falciparum Dd2 in erythrocytes, SYBR Green DNA, 72 h; at 28.5 µM (top of the series)
# In short: as §1
# [10] = qHTS profiling of the MIPE4 collection as inhibitors of Plasmodium falciparum (HB3) proliferation (AID 743347; call rule not given here); settings: P. falciparum HB3 in erythrocytes, SYBR Green DNA, 72 h; at 28.5 µM (top of the series)
# In short: as §1
structure (smiles),measurement,setting,value
COc1cc(C(=O)Nc2nc(-c3ccccc3)cs2)ccc1NS(=O)(=O)c1ccc(C)cc1,Potency,[1],inactive
same,Potency,[2],2.73 µM (active)
same,Potency,[3],inactive
Cc1ccc(S(=O)(=O)Nc2cc(F)ccc2C(=O)Nc2nc(-c3ccccc3)cs2)cc1,Potency,[1],3.32 µM (active)
same,Potency,[2],0.769 µM (active)
same,Potency,[3],inactive
O=c1[nH]c(CN2CCOCC2)nc2sc3c(c12)CCCC3,Potency,[1],inactive
same,Potency,[2],inactive
same,Potency,[3],inactive
CC(C)(C)C1CCC(C(=O)Nc2ccc(S(=O)(=O)Nc3nccs3)cc2)CC1 (stereo not given),Potency,[1],inactive
same,Potency,[2],10.9 µM (active)
same,Potency,[3],inactive
Cc1ccc(S(=O)(=O)Nc2ccccc2C(=O)Nc2nc(-c3ccccc3)c(Br)s2)cc1,Potency,[1],5.9 µM (active)
same,Potency,[2],1.22 µM (active)
same,Potency,[3],inactive
Cc1ccc(S(=O)(=O)Nc2cnccc2C(=O)Nc2ccncc2)cc1,Potency,[1],inactive
same,Potency,[2],inactive
same,Potency,[3],inactive
CC1(C)CC(C(=O)Nc2ccc([S+](=O)([O-])Nc3nccs3)cc2)C1,Potency,[1],inactive
same,Potency,[2],inactive
same,Potency,[3],inactive
COc1ccc(OC)c(C(=O)Nc2nc(-c3ccccc3)cs2)c1,Potency,[1],inactive
same,Potency,[2],7.69 µM (active)
same,Potency,[3],inactive
Cc1ccc(S(=O)(=O)Nc2ccccc2C(=O)Nc2cccc(-c3ccccc3)c2)cc1,Potency,[1],16.6 µM (active)
same,Potency,[2],2.17 µM (active)
same,Potency,[3],inactive
Cc1ccc(-c2cc(C(=O)Nc3ccc(C(=O)O)cc3)c3ccccc3n2)cc1C,Potency,[1],inactive
same,Potency,[2],21.7 µM (active)
same,Potency,[3],inactive
Cc1ccc(-c2cc(C(=O)Nc3ccc(-c4nn[nH]n4)cc3)c3ccccc3n2)cc1C,Potency,[1],inactive
same,Potency,[2],4.85 µM (active)
same,Potency,[3],inactive
CC(C)C1CCC(C(=O)Nc2ccc(S(=O)(=O)Nc3nccs3)cc2)CC1 (stereo not given),Potency,[1],inactive
same,Potency,[2],10.9 µM (active)
same,Potency,[3],inactive
O=C(Nc1ccc(S(=O)(=O)Nc2nccs2)cc1)[C@@H]1CC[C@H](C(=O)c2ccccc2)C1,Potency,[2],24.3 µM (active)
same,Potency,[3],inactive
CC(C)(C)c1cc(O)c(CN)c(C(C)(C)C)c1,remaining parasite growth % (stronger effect = lower value),[4],-0.824%
same,"activity, percent of control",[5],0.498%
same,"remaining proliferation (% of control), lower = more inhibition",[6],-0.148%
same,"parasite growth, % of DMSO control",[7],6.1%
same,"parasite growth remaining, % of DMSO control (lower = more inhibition)",[8],7.28%
same,"parasite growth, % of control (lower = inhibition)",[9],19.6%
same,"growth, % of control",[10],4.33%
same,Potency,[3],inactive
Cc1ccc(S(=O)(=O)Nc2ccccc2C(=O)Nc2nccs2)cc1,Potency,[2],24.3 µM (active)
same,Potency,[3],inactive
Cc1ccc(-c2cc(C(=O)NCC[S+](=O)([O-])O)c3ccccc3n2)cc1C,Potency,[2],inactive
same,Potency,[3],inactive
